Experimental data reported in PubChem BioAssay (Tox21).
Results filed as inconclusive are left out. Activity calls are given as the source filed them. Unless noted, calls come from the whole dose curve.

Columns and labels:
[1] = Nuclear factor erythroid 2-related factor 2/antioxidant responsive element (Nrf2/ARE) small molecule agonists: qHTS cell viability counter screen in human keratinocytes (AID 1919968; active = well fitted curve in the direction sought with a large enough effect in the repeat runs; an effect the other way counts as inactive or inconclusive; note: nearly all actives have a fitted effect of over 55% in size)
In short: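 KeratinoSens HaCaT cells, 1,500/well, preincubated 5 h, then exposed to compounds in DMSO for 23 h at 37 C/5% CO2. Viability read as CellTiter-Fluor fluorescence after 1 h, in the same wells as the ARE-luciferase read.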

[2] = Nuclear factor erythroid 2-related factor 2/antioxidant responsive element (Nrf2/ARE) small molecule agonists: luciferase reporter gene qHTS assay in human keratinocytes (AID 1919969); note: nearly all actives have a fitted effect of over 35% in size; note: potency is the fitted concentration of half-maximal effect
[3] = target: Gonadotropin-releasing hormone receptor (Homo sapiens) (UniProt P30968); assay: Human gonadotropin-releasing hormone receptor (GnRHR) small molecule agonists, calcium flux assay in GnRHR-HEK293 cells (AID 1920063); note: nearly all actives have a fitted effect of over 35% in size
Sequence of Gonadotropin-releasing hormone receptor (Homo sapiens) (P30968 whole entry, looked up): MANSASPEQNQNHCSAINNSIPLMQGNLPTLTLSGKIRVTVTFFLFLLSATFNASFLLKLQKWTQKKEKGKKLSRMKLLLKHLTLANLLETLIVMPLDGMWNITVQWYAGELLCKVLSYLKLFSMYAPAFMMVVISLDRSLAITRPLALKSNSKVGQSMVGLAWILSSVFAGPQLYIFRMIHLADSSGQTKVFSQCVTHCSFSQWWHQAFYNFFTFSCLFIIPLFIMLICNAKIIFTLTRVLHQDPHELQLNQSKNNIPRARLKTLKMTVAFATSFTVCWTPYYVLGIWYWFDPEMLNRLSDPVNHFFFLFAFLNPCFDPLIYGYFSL
In short: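 HEK293 cells stably expressing human GnRHR were dye-loaded for 1 h at 37 C. Compound was added in agonist mode and fluorescence (Ex/Em 480/540) recorded kinetically for 3 min. Fifteen concentrations, triplicates.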

[4] = target: KiSS-1 receptor (Homo sapiens) (UniProt Q969F8); assay: Human kisspeptin (KISS1R) small molecule agonists, calcium flux assay in KISS1R-HEK293 cells (AID 1920064; active = well fitted curve in the direction sought with a large enough effect in the repeat runs; an effect the other way counts as inactive or inconclusive)
Sequence of KiSS-1 receptor (Homo sapiens) (Q969F8 whole entry, looked up): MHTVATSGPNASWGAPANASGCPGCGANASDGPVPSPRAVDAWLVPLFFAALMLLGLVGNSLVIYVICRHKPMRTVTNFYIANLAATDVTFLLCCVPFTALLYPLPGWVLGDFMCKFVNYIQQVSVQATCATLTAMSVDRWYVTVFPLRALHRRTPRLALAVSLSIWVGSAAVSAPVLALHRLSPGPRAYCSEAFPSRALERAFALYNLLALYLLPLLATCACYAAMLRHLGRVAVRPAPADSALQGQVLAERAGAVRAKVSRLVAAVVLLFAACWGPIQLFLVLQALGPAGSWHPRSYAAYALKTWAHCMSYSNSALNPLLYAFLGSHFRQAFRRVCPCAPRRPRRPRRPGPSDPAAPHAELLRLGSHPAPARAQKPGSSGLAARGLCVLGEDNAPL
In short: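 HEK293 cells stably expressing human KISS1R were loaded with calcium dye for 1 h at 37 C, then given compound; fluorescence (Ex/Em 480/540) was read kinetically for 3 min. Fifteen concentrations, triplicate.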

[5] = G protein-coupled receptor (GPCR) small molecule agonists, calcium flux assay: HEK293 wild type cell line counter screen (AID 1920065)
In short: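 Wild-type HEK293 cells plated 18 h, loaded with calcium dye 1 h at 37 C, then compounds added in agonist mode (ATP as positive control). Kinetic fluorescence Ex/Em 480/540 recorded 3 min at 1 sec intervals; 15 concentrations, triplicate.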

[6] = p53 small molecule agonists, cell-based qHTS assay with human liver microsomes: qHTS cell viability counter screen (AID 1963579); note: nearly all actives have a fitted effect of over 45% in size
In short: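 In this multiplexed counter screen, the reporter plates were subsequently treated with CellTiter-Glo so that cell viability, reflected by luminescence, could be recorded for p53RE-bla cells dosed 16 h with compounds under microsomal activation (HLM and NADPH).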

[7] = p53 small molecule agonists, cell-based qHTS assay with rat liver microsomes: qHTS cell viability counter screen (AID 1963580); note: nearly all actives have a fitted effect of over 45% in size
In short: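 Intracellular ATP, by CellTiter-Glo luminescence, defines viability. HCT-116 p53RE-bla cells, 4,000 per well, were compound-treated in the presence of rat liver microsomes and NADPH for 16 h at 37 C.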

[8] = target: 5-hydroxytryptamine receptor 2A (Homo sapiens) (UniProt P28223); assay: 5-hydroxytryptamine receptor 2A (HTR2A) small molecule agonists, cell-based qHTS assay (AID 1963587); note: nearly all actives have a fitted effect of over 30% in size
Sequence of 5-hydroxytryptamine receptor 2A (Homo sapiens) (P28223 whole entry, looked up): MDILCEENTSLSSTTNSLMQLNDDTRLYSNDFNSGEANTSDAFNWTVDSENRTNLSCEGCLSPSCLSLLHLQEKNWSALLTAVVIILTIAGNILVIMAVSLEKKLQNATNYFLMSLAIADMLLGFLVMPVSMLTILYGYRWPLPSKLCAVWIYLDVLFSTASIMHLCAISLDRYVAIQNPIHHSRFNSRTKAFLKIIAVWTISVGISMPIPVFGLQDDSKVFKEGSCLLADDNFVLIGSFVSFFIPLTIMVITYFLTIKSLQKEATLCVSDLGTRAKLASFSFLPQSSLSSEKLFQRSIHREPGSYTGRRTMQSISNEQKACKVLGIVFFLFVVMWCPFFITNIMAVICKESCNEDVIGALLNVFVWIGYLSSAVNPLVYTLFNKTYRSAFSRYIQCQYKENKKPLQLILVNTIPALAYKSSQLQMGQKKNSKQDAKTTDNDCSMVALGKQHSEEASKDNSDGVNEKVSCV
In short: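 Kinetic calcium-flux fluorescence (2 min, 1 sec intervals) after compound addition in agonist mode. HTR2A-CHO cells were cultured 18 h, then dye-loaded 1 h at 37 C.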

[9] = target: Muscarinic acetylcholine receptor M1 (Homo sapiens) (UniProt P11229); assay: Cholinergic receptor muscarinic 1 (CHRM1) small molecule antagonists, cell-based qHTS assay (AID 1963588); note: nearly all actives have a fitted effect of over 40% in size; note: potency is the fitted concentration of half-maximal effect
Sequence of Muscarinic acetylcholine receptor M1 (Homo sapiens) (P11229 whole entry, looked up): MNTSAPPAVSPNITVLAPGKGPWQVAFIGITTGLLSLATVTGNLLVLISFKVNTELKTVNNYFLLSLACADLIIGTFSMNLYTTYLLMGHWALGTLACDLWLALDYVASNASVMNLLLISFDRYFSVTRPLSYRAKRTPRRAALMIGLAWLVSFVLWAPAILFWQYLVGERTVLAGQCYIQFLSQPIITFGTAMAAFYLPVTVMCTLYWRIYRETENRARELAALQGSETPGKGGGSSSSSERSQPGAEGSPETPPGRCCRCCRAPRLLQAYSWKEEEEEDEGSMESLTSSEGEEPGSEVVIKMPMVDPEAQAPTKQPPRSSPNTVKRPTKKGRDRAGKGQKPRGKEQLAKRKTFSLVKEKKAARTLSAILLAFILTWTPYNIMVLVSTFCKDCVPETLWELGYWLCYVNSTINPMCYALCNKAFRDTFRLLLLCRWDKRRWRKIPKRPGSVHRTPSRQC
In short: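 CHRM1-CHO calcium-flux assay, antagonist mode. Cells were seeded 18 h, dye-loaded 1 h at 37 C and given compound for 5 min at RT, then acetylcholine was added at 50nM. FDSS fluorescence was read 3 min; 15 concentrations, three runs.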

[10] = target: Muscarinic acetylcholine receptor M1 (Homo sapiens) (UniProt P11229); assay: Cholinergic receptor muscarinic 1 (CHRM1) small molecule agonists, cell-based qHTS assay (AID 1963589); note: nearly all actives have a fitted effect of over 35% in size
In short: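 CHO cells stably expressing human CHRM1 were loaded with calcium dye for 1 h at 37 C, then compound was added in agonist mode. Intracellular calcium fluorescence was followed kinetically at 1 s intervals. Fifteen concentrations were tested in three independent runs.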

[11] = cAMP Responsive Elements (CRE) small molecule agonists, cell-based qHTS assay (AID 1963590)
In short: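 CRE-bla HEK 293T cells, 2,000/well in DMEM with 10% dialyzed FBS and 25 mM HEPES, pre-incubated 18 h at 37 C, then exposed to compound 3 h at 37 C. Beta-lactamase reporter read with LiveBLAzer B/G FRET substrate after 2 h at room temperature.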

[12] = cAMP Responsive Elements (CRE) small molecule antagonists, cell-based qHTS assay (AID 1963591; active = well fitted inhibition curve with a large enough effect in the signal ratio in the repeat runs, not every such curve was filed as active; the % refers to the signal ratio)
In short: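 CRE-bla HEK293T cells plated 18 h, then given compound plus NKH477 at 0.25 uM final for 3 h at 37C. Beta-lactamase reporter read with LiveBLAzer B/G FRET substrate after 2 h at room temperature.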

[13] = target: Beta-2 adrenergic receptor (Homo sapiens) (UniProt P07550); assay: Adrenergic beta2 receptor (ADRB2) small molecule antagonists, cell-based qHTS assay (AID 1963592); note: nearly all actives have a fitted effect of over 50% in size; note: potency is the fitted concentration of half-maximal effect; for activity change, negative = inhibition: series mostly up to about 92 µM
Sequence of Beta-2 adrenergic receptor (Homo sapiens) (P07550 whole entry, looked up): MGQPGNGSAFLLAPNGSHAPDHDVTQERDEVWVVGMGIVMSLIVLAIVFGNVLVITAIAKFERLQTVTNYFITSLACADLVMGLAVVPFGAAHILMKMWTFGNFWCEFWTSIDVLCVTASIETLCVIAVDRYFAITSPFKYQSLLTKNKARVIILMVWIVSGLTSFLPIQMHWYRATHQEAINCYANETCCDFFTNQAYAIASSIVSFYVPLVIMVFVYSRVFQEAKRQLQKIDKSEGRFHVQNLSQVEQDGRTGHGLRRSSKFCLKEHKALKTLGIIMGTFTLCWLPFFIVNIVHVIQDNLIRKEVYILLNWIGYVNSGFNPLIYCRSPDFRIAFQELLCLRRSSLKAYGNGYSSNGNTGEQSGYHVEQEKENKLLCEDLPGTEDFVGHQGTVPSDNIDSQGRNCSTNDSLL
In short: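 Cells (CHO, stable ADRB2 overexpression) incubated 18-20hr at 37C; compounds added from DMSO; agonist mix (1nM isoproterenol, 100uM IBMX, 25uM Ro-20-1724) added; 0.5hr RT; d2-cAMP and anti-cAMP-cryptate added; 1hr RT; 665/615 nm read.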

[14] = target: D(2) dopamine receptor (Homo sapiens) (UniProt P14416); assay: Dopamine D2 receptor (DRD2) small molecule agonists, cell-based qHTS assay (AID 1963594); note: nearly all actives have a fitted effect of over 35% in size
Sequence of D(2) dopamine receptor (Homo sapiens) (P14416 whole entry, looked up): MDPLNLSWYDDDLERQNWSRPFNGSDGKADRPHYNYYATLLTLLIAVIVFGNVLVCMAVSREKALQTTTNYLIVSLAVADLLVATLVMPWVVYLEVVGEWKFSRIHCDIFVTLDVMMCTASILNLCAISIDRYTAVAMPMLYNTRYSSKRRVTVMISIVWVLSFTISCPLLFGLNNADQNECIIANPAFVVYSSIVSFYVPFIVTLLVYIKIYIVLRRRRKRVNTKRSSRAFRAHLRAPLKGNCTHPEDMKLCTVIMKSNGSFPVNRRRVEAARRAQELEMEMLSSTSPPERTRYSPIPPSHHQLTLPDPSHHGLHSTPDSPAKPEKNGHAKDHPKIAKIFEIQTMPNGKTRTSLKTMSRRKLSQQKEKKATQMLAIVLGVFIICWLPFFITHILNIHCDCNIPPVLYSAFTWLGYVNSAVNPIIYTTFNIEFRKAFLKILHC
In short: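 cAMP accumulation in DRD2-HEK293 cells measured by HTRF after 1 h detection; compounds added 10 min before NKH477 (200nM […]) forskolin-analogue stimulation, 30 min at room temperature, with Ro20-1724 present at 0.1 mM final.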

[15] = target: D(2) dopamine receptor (Homo sapiens) (UniProt P14416); assay: Dopamine D2 receptor (DRD2) small molecule antagonists, cell-based qHTS assay (AID 1963595; active = well fitted inhibition curve with a large enough effect in the signal ratio in the repeat runs, with a control signal flat; the % refers to the signal ratio)
In short: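 Antagonist mode in DRD2-HEK293 cells: after compound addition with 0.1 mM Ro20-1724, cells received quinpirole (12 nM) and NKH477 (200 nM) for 30 min at room temperature; HTRF cAMP read after 1 h detection.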

[16] = p53 small molecule agonists, cell-based qHTS assay: qHTS cell viability counter screen (AID 1963581); note: nearly all actives have a fitted effect of over 45% in size
In short: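 p53RE-bla HCT-116 cells, compounds added 5 h after plating and incubated 16 h at 37 C. Cytotoxicity measured in the same wells as intracellular ATP by CellTiter-Glo luminescence after 30 min at room temperature.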

[17] = target: 5-hydroxytryptamine receptor 2A (Homo sapiens) (UniProt P28223); assay: 5-hydroxytryptamine receptor 2A (HTR2A) small molecule antagonists, cell-based qHTS assay (AID 1963586); note: nearly all actives have a fitted effect of over 45% in size
In short: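 Antagonist-mode intracellular calcium assay: DOI (4 nM) added after 5 min compound pre-incubation at room temperature to dye-loaded HTR2A-CHO cells. Fluorescence followed for 3 min, sampled every second.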

[18] = target: Beta-2 adrenergic receptor (Homo sapiens) (UniProt P07550); assay: Adrenergic beta2 receptor (ADRB2) small molecule agonists, cell-based qHTS assay (AID 1963593);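 note: CHO cells stably overexpressing human ADRB2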
In short: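 CHO cells stably over-expressing ADRB2 were plated overnight at 37C, then dosed with compounds plus a stimulation mix containing 100uM IBMX and 25uM Ro-20-1724 for 0.5hr at room temperature. cAMP was measured by HTRF competition, 1hr.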
% is set by controls: 0 for no effect and ±100 for the full control effect.

O=C(Cc1ccccc1)OCc1ccccc1
inactive: Potency [1] | Potency [2] | Potency [3] | Potency [4] | Potency [5] | Potency [6] | Potency [7] | Potency [8] | Potency [9] | Potency [10] | Potency [11] | Potency [12] | Potency [13] | Potency [14] | Potency [15]

CC[N+]1(CCOC(=O)C(O)(c2ccccc2)c2ccccc2)CCCCC1
inactive: Potency [1] | Potency [2] | Potency [3] | Potency [4] | Potency [5] | Potency [6] | Potency [7] | Potency [16] | Potency [12] | Potency [13] | Potency [14] | Potency [15]

Clc1cc(Cl)c(Cl)c(Cl)c1
inactive: Potency [1] | Potency [2] | Potency [3] | Potency [4] | Potency [5] | Potency [6] | Potency [7] | Potency [16] | Potency [8] | Potency [9] | Potency [10] | Potency [12] | Potency [13] | Potency [14] | Potency [15]

C[N+](C)=CCl
inactive: Potency [1] | Potency [2] | Potency [3] | Potency [4] | Potency [5] | Potency [6] | Potency [16] | Potency [17] | Potency [8] | Potency [9] | Potency [10] | Potency [12] | Potency [13] | Potency [14] | Potency [15]

CCCCC(CC)COP(=O)(Oc1ccccc1)Oc1ccccc1 (stereo not given)
inactive: Potency [1] | Potency [3] | Potency [4] | Potency [5] | Potency [6] | Potency [7] | Potency [16] | Potency [8] | Potency [9] | Potency [10] | Potency [13] | Potency [18] | Potency [15]
active: Potency [2] 30.6 µM

O=C(NC(=O)c1c(F)cccc1F)Nc1ccc(OC(F)(F)C(F)OC(F)(F)F)c(Cl)c1 (stereo not given)
inactive: Potency [1] | Potency [2] | Potency [3] | Potency [4] | Potency [5] | Potency [6] | Potency [7] | Potency [16] | Potency [8] | Potency [11] | Potency [13] | Potency [18] | Potency [14] | Potency [15]

O=[N+]([O-])c1cccc2cccc([N+](=O)[O-])c12
inactive: Potency [1] | Potency [2] | Potency [3] | Potency [4] | Potency [5] | Potency [6] | Potency [7] | Potency [8] | Potency [9] | Potency [10] | Potency [12] | Potency [13] | Potency [14] | Potency [15]

COc1ccc(OC)c(CC(C)N)c1 (stereo not given)
active: Potency [13] 65.6 µM
inactive: Potency [1] | Potency [2] | Potency [3] | Potency [4] | Potency [5] | Potency [6] | Potency [7] | Potency [16] | Potency [9] | Potency [10] | Potency [11] | Potency [12] | Potency [14] | Potency [15]

CNN
inactive: Potency [1] | Potency [2] | Potency [3] | Potency [4] | Potency [5] | Potency [7] | Potency [16] | Potency [17] | Potency [8] | Potency [9] | Potency [10] | Potency [11] | Potency [12] | Potency [13] | Potency [18] | Potency [14] | Potency [15]

C=C(C)[C@H]1CN[C@H](C(=O)O)[C@H]1CC(=O)O
inactive: Potency [1] | Potency [2] | Potency [3] | Potency [4] | Potency [5] | Potency [6] | Potency [7] | Potency [16] | Potency [8] | Potency [9] | Potency [10] | Potency [11] | Potency [18] | Potency [14] | Potency [15]

Clc1ccc(C(OCCN2CCCCC2)c2ccccc2)cc1 (stereo not given)
inactive: Potency [1] | Potency [2] | Potency [3] | Potency [4] | Potency [5] | Potency [6] | Potency [7] | Potency [16] | Potency [8] | Potency [10] | Potency [12] | Potency [13] | Potency [18] | Potency [14]
active: Potency [9] 0.46 µM

CNC(=O)Oc1cc(C)c(N(C)C)c(C)c1
inactive: Potency [1] | Potency [2] | Potency [3] | Potency [4] | Potency [5] | Potency [7] | Potency [16] | Potency [17] | Potency [8] | Potency [9] | Potency [10] | Potency [12] | Potency [13] | Potency [14] | Potency [15]

CC(C)=CC1C(C(=O)OC(C#N)c2cccc(Oc3ccccc3)c2)C1(C)C (stereo not given)
inactive: Potency [1] | Potency [2] | Potency [3] | Potency [4] | Potency [5] | Potency [6] | Potency [7] | Potency [16] | Potency [8] | Potency [9] | Potency [11] | Potency [12] | Potency [13] | Potency [14] | Potency [15]

CCOC(=O)NC(O)C(Cl)(Cl)Cl (stereo not given)
inactive: Potency [1] | Potency [2] | Potency [3] | Potency [4] | Potency [5] | Potency [6] | Potency [7] | Potency [8] | Potency [9] | Potency [10] | Potency [11] | Potency [13] | Potency [14] | Potency [15]

CCNP(=S)(OC)O/C(C)=C/C(=O)OC(C)C (stereo not given)
inactive: Potency [1] | Potency [2] | Potency [3] | Potency [4] | Potency [5] | Potency [7] | Potency [16] | Potency [17] | Potency [9] | Potency [10] | Potency [11] | Potency [12] | Potency [13] | Potency [18] | Potency [14] | Potency [15]

NCC(CC(=O)O)c1ccc(Cl)cc1 (stereo not given)
inactive: activity change, negative = cytotoxicity [1] 20.7% [at 0.349 µM] | activity, positive = activation [2] 2.43% [at 0.349 µM] | activity change [3] -1.11% [at 0.217 µM, hits give high values] | activation [4] -1.08% [at 0.29 µM] | activation [5] 0.685% [at 0.217 µM] | activity change, negative = cytotoxicity [6] -3.85% [at 0.249 µM] | activity change, negative = cytotoxicity [7] 5.91% [at 0.249 µM] | activity change, negative = cytotoxicity [16] -8.51% [at 0.249 µM] | activation [11] -1.8% [at 0.349 µM] | activity change, negative = inhibition [12] -4.66% [at 0.349 µM] | activity change, negative = inhibition [13] 2.66% [at 0.349 µM] | activation [18] 10.6% [at 0.349 µM] | activation [14] 0.37% [at 0.349 µM] | activity change, negative = inhibition [15] 1.84% [at 0.348 µM]
